# Experimental data: publication PMC5540273 (PLoS ONE, 2017)
# Tested on: CDKL3
# Conditions: concentration: 1 μM, replicates: in singlicate; n = 1
# 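Further: KINOMEscan kinase panel screen.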
row,SMILES,%Inh [%]
1,COc1ccc(Nc2nccc(N3CCC(NC(=O)c4cc5ccccc5s4)C3)n2)cc1 (stereo not drawn) [GSK1379738],0
2,Cc1ccc(-c2nc(Nc3ccncc3)c3ccccc3n2)s1 [GSK189015],0
3,Cn1cncc1C(=O)NC1CCN(c2ccnc(Nc3ccc(F)cc3)n2)C1 (stereo not drawn) [GSK1379717],99.5
4,COc1ccc(Nc2nccc(N3CCC(NC(=O)C(C)c4ccc(Cl)cc4)C3)n2)cc1 (stereo not drawn) [GSK1379735],0
5,COc1nccc(-c2c(-c3ccc(F)cc3)ncn2CCCN2CCOCC2)n1 [SB-282852],0
6,Cc1ccccc1Cn1ccn2c(=O)cc(N3CCOCC3)nc12 [GSK2269905],0
7,CS(=O)(=O)CCNCc1nc(-c2ccc3ncnc(Nc4ccc5c(cnn5Cc5ccccc5)c4)c3c2)cs1.Cl.Cl [GW569716],100
8,O=C1NC(=O)C(c2ccc(Cl)cc2)=C1Nc1ccc(O)cc1 [SB-340867],0
9,Cc1cccc2c(-c3ccncn3)c(-c3ccc(F)cc3)nn12 [GW515532],0
10,Cn1cncc1-c1cc2c(Nc3ccc(OCc4ccccc4)cc3)ncnc2cn1 [GW281179],0
11,CCn1c(-c2ccccc2)nc2cnccc21 [SB-733416],0
12,Nc1ncnc2occ(-c3ccc4c(c3)CCN4C(=O)Cc3cc(F)ccc3F)c12 [GSK2645446],0
13,c1ccc(-c2ccnc3[nH]ccc23)cc1 [SB-693578],0
14,O=C(Nc1n[nH]c2cc(-c3ccsc3)ccc12)C1CC1 [SB-732932],36
15,COc1ccc(Nc2nccc(NCCNC(=O)Nc3cc(C)ccc3C)n2)cc1 [GSK1379899],0
16,Cc1ccc(NC(=O)Nc2ccccc2F)cc1-c1ccc(C(=O)Nc2ccncc2)cc1 [GSK1398477],0
17,Cl.Cl.Cl.N#Cc1ccc(CCNc2nccc(-c3cccc(CN4CCNCC4)c3)n2)cc1 [GSK2137462],0
18,O=C1NC(=O)C(c2ccc(Cl)cc2)=C1Nc1cccc(Cl)c1 [SB-317651],2

row,SMILES,%Inh [%]
1,Cc1ccccc1-c1cc(-c2c[nH]nc2-c2ccccn2)ccn1 [GW680061],0
2,Fc1ccc(-c2nc3n(c2-c2ccncc2)CCS3)cc1 [GI98581],0
3,CC(C)c1ccc(O)cc1Nc1ccnc2ccc(C(F)(F)F)cc12 [GW482059],0
4,CC(=O)c1cccc(NC(=O)NC2CCN(c3ccnc(Nc4ccc(F)cc4)n3)C2)c1 (stereo not drawn) [GSK1379710],0
5,Cc1nccc(-c2c(-c3ccc(F)cc3)ncn2CCCN2CCOCC2)n1.Cl [SB-282975],12
6,O=C(Nc1n[nH]c2nc(-c3ccco3)c(Br)cc12)C1CCN(Cc2ccccc2)C1.O=C(O)[C@H](O)[C@@H](O)C(=O)O (stereo not drawn) [SB-742034],0
7,O=c1cc(N2CCOCC2)nc2n(Cc3cccc(Cl)c3Cl)c3ccccc3n12 [GSK2299009],0
8,Cn1cnc2c(N)ncnc21 [SKF-97623],0
9,CNCc1ccc2nc(NC(=O)c3ccc(C(C)(C)C)cc3)cn2c1,0
10,COc1ccc(CSc2nnc(-c3ccc4nccn4c3)o2)cc1C(F)(F)F,18
11,O=C(Nc1n[nH]c2nc(-c3cccs3)c(Br)cc12)C1CCCC1 [SB-743341],0
12,Nc1nccc(-c2c(-c3ccc(F)cc3)ncn2C2CCN(Cc3ccccc3)CC2)n1 [SB-219980],9
13,Cc1ccc(NC(=O)Nc2ccc(Cl)c(C(F)(F)F)c2)cc1-c1ccc(C(=O)Nc2ccncc2)cc1 [GSK1398470],0
14,COc1ccc(CSc2nnc(-c3ccc4c(c3)CCO4)o2)cc1,0
15,NS(=O)(=O)c1cccc(N/C=C2\C(=O)Nc3ccc(S(=O)(=O)Cc4c(Cl)cccc4Cl)cc32)c1 [GSK398099],0
16,CNc1nc(-c2ccc3c(N)n[nH]c3c2)cc(N2C[C@@H](C(=O)NC3CCCCC3)OC[C@H]2C)n1 [GSK2375584],0
17,CS(=O)(=O)Cc1ccc(Nc2nccc(-c3c(-c4cccc(NC(=O)C5CCCCC5)c4)nn4ncccc34)n2)cc1 [GSK350559],0
18,COC(=O)c1cccc(NC(=O)NC2CCN(c3ccnc(Nc4ccc(OC)cc4)n3)C2)c1 (stereo not drawn) [GSK1379746],0

# Tested on: CDKL5
# Conditions: concentration: 1 μM, replicates: in singlicate; n = 1
row,SMILES,%Inh [%]
1,COc1ccc(Nc2nccc(N3CCC(NC(=O)c4cc5ccccc5s4)C3)n2)cc1 (stereo not drawn) [GSK1379738],0
2,Cc1ccc(-c2nc(Nc3ccncc3)c3ccccc3n2)s1 [GSK189015],14
3,Cn1cncc1C(=O)NC1CCN(c2ccnc(Nc3ccc(F)cc3)n2)C1 (stereo not drawn) [GSK1379717],0
4,COc1ccc(Nc2nccc(N3CCC(NC(=O)C(C)c4ccc(Cl)cc4)C3)n2)cc1 (stereo not drawn) [GSK1379735],9
5,COc1nccc(-c2c(-c3ccc(F)cc3)ncn2CCCN2CCOCC2)n1 [SB-282852],0
6,Cc1ccccc1Cn1ccn2c(=O)cc(N3CCOCC3)nc12 [GSK2269905],3
7,CS(=O)(=O)CCNCc1nc(-c2ccc3ncnc(Nc4ccc5c(cnn5Cc5ccccc5)c4)c3c2)cs1.Cl.Cl [GW569716],14
8,O=C1NC(=O)C(c2ccc(Cl)cc2)=C1Nc1ccc(O)cc1 [SB-340867],0
9,Cc1cccc2c(-c3ccncn3)c(-c3ccc(F)cc3)nn12 [GW515532],0
10,Cn1cncc1-c1cc2c(Nc3ccc(OCc4ccccc4)cc3)ncnc2cn1 [GW281179],1
11,CCn1c(-c2ccccc2)nc2cnccc21 [SB-733416],4
12,Nc1ncnc2occ(-c3ccc4c(c3)CCN4C(=O)Cc3cc(F)ccc3F)c12 [GSK2645446],0
13,c1ccc(-c2ccnc3[nH]ccc23)cc1 [SB-693578],9
14,O=C(Nc1n[nH]c2cc(-c3ccsc3)ccc12)C1CC1 [SB-732932],17
15,COc1ccc(Nc2nccc(NCCNC(=O)Nc3cc(C)ccc3C)n2)cc1 [GSK1379899],5
16,Cc1ccc(NC(=O)Nc2ccccc2F)cc1-c1ccc(C(=O)Nc2ccncc2)cc1 [GSK1398477],18
17,Cl.Cl.Cl.N#Cc1ccc(CCNc2nccc(-c3cccc(CN4CCNCC4)c3)n2)cc1 [GSK2137462],0
18,O=C1NC(=O)C(c2ccc(Cl)cc2)=C1Nc1cccc(Cl)c1 [SB-317651],0

row,SMILES,%Inh [%]
1,Cc1ccccc1-c1cc(-c2c[nH]nc2-c2ccccn2)ccn1 [GW680061],0
2,Fc1ccc(-c2nc3n(c2-c2ccncc2)CCS3)cc1 [GI98581],0
3,CC(C)c1ccc(O)cc1Nc1ccnc2ccc(C(F)(F)F)cc12 [GW482059],0
4,CC(=O)c1cccc(NC(=O)NC2CCN(c3ccnc(Nc4ccc(F)cc4)n3)C2)c1 (stereo not drawn) [GSK1379710],0
5,Cc1nccc(-c2c(-c3ccc(F)cc3)ncn2CCCN2CCOCC2)n1.Cl [SB-282975],0
6,O=C(Nc1n[nH]c2nc(-c3ccco3)c(Br)cc12)C1CCN(Cc2ccccc2)C1.O=C(O)[C@H](O)[C@@H](O)C(=O)O (stereo not drawn) [SB-742034],85
7,O=c1cc(N2CCOCC2)nc2n(Cc3cccc(Cl)c3Cl)c3ccccc3n12 [GSK2299009],7
8,Cn1cnc2c(N)ncnc21 [SKF-97623],0
9,CNCc1ccc2nc(NC(=O)c3ccc(C(C)(C)C)cc3)cn2c1,23
10,COc1ccc(CSc2nnc(-c3ccc4nccn4c3)o2)cc1C(F)(F)F,16
11,O=C(Nc1n[nH]c2nc(-c3cccs3)c(Br)cc12)C1CCCC1 [SB-743341],0
12,Nc1nccc(-c2c(-c3ccc(F)cc3)ncn2C2CCN(Cc3ccccc3)CC2)n1 [SB-219980],2
13,Cc1ccc(NC(=O)Nc2ccc(Cl)c(C(F)(F)F)c2)cc1-c1ccc(C(=O)Nc2ccncc2)cc1 [GSK1398470],6
14,COc1ccc(CSc2nnc(-c3ccc4c(c3)CCO4)o2)cc1,0
15,NS(=O)(=O)c1cccc(N/C=C2\C(=O)Nc3ccc(S(=O)(=O)Cc4c(Cl)cccc4Cl)cc32)c1 [GSK398099],0
16,CNc1nc(-c2ccc3c(N)n[nH]c3c2)cc(N2C[C@@H](C(=O)NC3CCCCC3)OC[C@H]2C)n1 [GSK2375584],1
17,CS(=O)(=O)Cc1ccc(Nc2nccc(-c3c(-c4cccc(NC(=O)C5CCCCC5)c4)nn4ncccc34)n2)cc1 [GSK350559],33
18,COC(=O)c1cccc(NC(=O)NC2CCN(c3ccnc(Nc4ccc(OC)cc4)n3)C2)c1 (stereo not drawn) [GSK1379746],0
